From PubChem
This excerpt belongs to a sample that is enriched for hits.
BL2 CD40 inh = CD40 pathway inhibition in BL2 cells; AID 1053188; actives 0.94% (n = 83,000); BL2 NF-kB luciferase reporter, CD40L-induced, 4 h; inhibition, % at 10 µM;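 active = mean inhibition of at least 50% with a set share of replicates also reaching that level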;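 note: 0% = neutral control wells and 100% = IKK inhibitor VII at 50 µM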
* marks the source's active call; other numbers are inactive results; + = active, no number; [ ] = remark or other dose.

SMILES | BL2 CD40 inh
COCC#Cc1ccc([C@H]2[C@H](CO)N3C(=O)CN(C(=O)C4CCCC4)C[C@@H]23)cc1 | -1.2
C[C@H]1CN(C)C(=O)c2cccc(N)c2O[C@@H]1CN(C)C(=O)OC(C)(C)C | 0.3
O=C(C1CCOCC1)N1CC(=O)N2[C@H](CO)[C@@H](c3ccc(C#CCc4ccccc4)cc3)[C@H]2C1 | -6.1[25 µM]
C/C=C/c1ccc([C@@H]2[C@H](CO)N(C(=O)NCCC)[C@H]2CNC(=O)C2CCC2)cc1 | 1.3
O=C(O)C[C@@H]1C[C@@H]2c3cc(NS(=O)(=O)c4ccc(F)cc4)ccc3O[C@@H]2[C@H](CO)O1 | 10.2[25 µM]
O=C(O)c1ccc(Nc2nc3c(s2)CCCC3)cc1 | 72.0*
C[C@@H]1CN(C)C(=O)Cc2cc(N(C)C)ccc2O[C@@H]1CN(C)C(=O)OC(C)(C)C | 12.0
Cc1ccc(-c2ccccc2[C@H]2[C@@H](CO)N(C(=O)NC3CCCC3)[C@H]2C#N)cc1 | 37.7[25 µM]
CNC[C@@H]1Oc2c(NS(C)(=O)=O)cccc2C(=O)N(C)C[C@@H]1C | -3.0
COc1cc(N2C(=O)C=CC2=O)ccc1N1C(=O)C=CC1=O | 108.8*
CN(C)[C@@H]1CCc2[nH]c3ccc(NC(=O)c4ccc(F)cc4)cc3c2C1 | -25.8[25 µM]
FC(F)(F)CN1CC2C(c3ccc(Br)cc3)C(C1)N2CC(F)(F)F (stereo not given) | -3.8
CO[C@@H](CN(C)S(=O)(=O)c1cccc(Cl)c1)[C@H](C)CN(C(=O)Nc1ccccc1F)[C@@H](C)CO | -3.6[25 µM]
CCCNC(=O)N1[C@H](CO)[C@H](c2ccc(-c3cccnc3)cc2)[C@@H]1C#N | 31.7[25 µM]
C[C@@H]1CN([C@@H](C)CO)C(=O)c2c(c3ccccc3n2C)-c2ccccc2CO[C@H]1CN(C)S(=O)(=O)c1ccccc1 | 18.3
COCC(=O)N1C[C@H]2[C@@H](c3ccccc31)[C@H](CO)N2C(=O)c1ccncc1 | -7.3[25 µM]
CCCNC(=O)N1[C@H](C#N)[C@@H](c2ccc(-c3ccc(C(=O)N(C)C)cc3)cc2)[C@@H]1CO | -25.7[25 µM]
C[C@@H]1CN([C@@H](C)CO)C(=O)Cc2cc(NC(=O)Cc3cn(C)c4ccccc34)ccc2O[C@@H]1CN(C)C(=O)Nc1ccccc1 | -3.5
C[C@H](CO)N1C[C@H](C)[C@H](CN(C)C(=O)C2CC2)OCc2cn(nn2)CCCC1=O | -0.8[25 µM]
COc1cccc(/C=C/C(=O)OCC(=O)NC2CCCCCCC2)c1 | 4.7
CN1c2ccc(-c3cccc(F)c3)cc2[C@H]2[C@H](CCN2C(=O)c2ccncc2)[C@H]1CO | 8.3[25 µM]
CCN1C(=O)C(CC(=O)Nc2ccc(F)cc2)N(Cc2ccco2)C1=S (stereo not given) | 37.2*
CC(C)CC(NC(=O)N1CCCCCC1)C(=O)NC(Cc1cn(C)c2ccccc12)C(=O)NC(Cc1ccccn1)C(=O)O (stereo not given) | -1.2[25 µM]
CC(C)NC(=O)N1[C@H](C#N)[C@H](c2ccc(C#CC3CCCCC3)cc2)[C@@H]1CO | 9.4
N#C[C@H]1[C@H](c2ccc(C3=CCCCC3)cc2)[C@@H](CO)N1C(=O)c1cccc(F)c1 | -17.3[25 µM]
SMILES | BL2 CD40 inh
O=C(CCS(=O)(=O)c1ccccc1)Nc1ccc(N2CCOCC2)cc1 | -25.3
CCCNC(=O)N1[C@H](CO)[C@H](c2ccc(-c3cccc(OC)c3)cc2)[C@@H]1C#N | 67.9*[25 µM]
Cc1cc(-c2nc3ccccc3s2)ccc1N | 55.9*
Cc1nc(-c2ccc3c(c2)OCCO3)cs1 | -72.7
O=C(CN1C(=O)c2ccccc2S1(=O)=O)Nc1ncc(Cl)cc1Cl | 56.3*
COc1ccc2c3c([nH]c2c1)[C@H](CO)N(C(=O)Nc1cccc(F)c1)CC31CCN(S(=O)(=O)c2cccc(C)c2)CC1 | 79.6*[25 µM]
O=C(Nc1ccc2c(c1)[C@H]1C[C@H](CC(=O)N3CCc4ccccc4C3)O[C@@H](CO)[C@H]1O2)c1ccc2c(c1)OCO2 | -4.6[25 µM]
CO[C@@H]1CN(C)C(=O)c2ccc(NC(=O)C3CCCC3)cc2OC[C@@H](C)N(C(=O)Nc2ccc(C(F)(F)F)cc2)C[C@H]1C | -0.2
O=C(C1CCCCC1)N1C[C@@H]2[C@H](c3ccccc31)[C@@H](CO)N2Cc1ccccc1Cl | 5.8[25 µM]
COc1ccccc1CN(C)C[C@@H]1OCc2ccccc2-c2ccccc2C(=O)N([C@@H](C)CO)C[C@@H]1C | -12.8[25 µM]
O=C(C1CCOCC1)N1CC(=O)N2[C@H](CO)[C@H](c3ccc(C#CCc4ccccc4)cc3)[C@H]2C1 | 36.7[25 µM]
COCC(=O)N1[C@H](CO)[C@@H]2c3ccccc3N(C(=O)Nc3cc(F)ccc3F)C[C@@H]21 | -2.8[25 µM]
CNC[C@H]1Oc2ccc(NC(C)=O)cc2C(=O)N(C)C[C@@H]1C | 5.2
COc1ccc(C#Cc2ccc([C@H]3[C@@H](CO)N4CCCCN(C)C[C@@H]34)cc2)cc1 | +[25 µM]
CN1[C@@H]2Cn3c(ccc(-c4cccnc4)c3=O)[C@H]1[C@@H](C(=O)N1CCC(Cc3ccccc3)CC1)[C@@H]2CO | -1.6[25 µM]
CC(C)Cc1ccc(C(C)/C=C2/CCC(CN3CCCCC3)C2=O)cc1 (stereo not given) | 65.7*
O=C(C1CCCC1)N1CC(=O)N2[C@H](CO)[C@H](c3ccc(C#CCc4ccccc4)cc3)[C@H]2C1 | 66.0*
C[C@@H]1CN([C@H](C)CO)C(=O)c2c(c3ccccc3n2C)-c2ccccc2CO[C@@H]1CN(C)S(=O)(=O)c1cccc(F)c1 | -7.7
O=C(COC(=O)Cc1ccc(F)cc1)NC1CCCCCC1 | 13.7
C/C=C/c1ccc2c(c1)[C@H]1[C@H](CCN1C(=O)C1CC1)[C@@H](CO)N2 | -9.4
CN1CCN(C(=O)C[C@@H]2CC[C@H]3[C@@H](COc4ccc(NC(=O)C5CCCC5)cc4C(=O)N3C)O2)CC1 | 3.1
Cc1ccccc1C(=O)N1CCC(C(=O)Nc2nc3ccc(F)cc3s2)CC1 | 56.1*
O=C(C[C@H]1CC[C@H]2NC[C@H](O)COC[C@@H]2O1)NC1Cc2ccccc2C1 | 1.8[25 µM]
O=C(Nc1ccc(F)cc1)c1nn(-c2ccccc2)c(=O)cc1Cl | 84.9*
CC(C)(C)[S@@](=O)N1Cc2cc(C(=O)NCCN3CCCCC3)nc(-c3cccc(-c4ccc(C#N)cc4)c3)c2[C@H]1CCO | -4.7
SMILES | BL2 CD40 inh
CC(C)[C@@H]1COCn2nncc2CC[C@H](C)C(=O)N1 | -5.2[25 µM]
COc1ccc(NC(=O)Nc2ccc3c(c2)C(=O)N([C@H](C)CO)C[C@H](C)[C@H](CN(C)Cc2ccc(C(F)(F)F)cc2)OCCCC[C@@H](C)O3)cc1 | -1.9
COCC(=O)Nc1ccc2c(c1)C(=O)N(C)C[C@@H](OC)[C@@H](C)CN(C(=O)c1ccncc1)[C@H](C)CO2 | -7.2[25 µM]
CNC[C@@H]1Oc2ccc(NS(C)(=O)=O)cc2CC(=O)N(C)C[C@@H]1C | 4.0
COc1ccc(NC(=O)Nc2ccc3c(c2)C(=O)N([C@H](C)CO)C[C@H](C)[C@H](CN(C)C(=O)Nc2ccc(F)cc2)OCCCC[C@H](C)O3)cc1 | 1.4
O=C(c1cnccn1)N1CC(=O)N2[C@H](CO)[C@@H](c3ccc(C#CC4CCCC4)cc3)[C@@H]2C1 | -2.2
COc1ccccc1C(=O)NCCC(=O)Nc1nc2ccccc2[nH]1 | 52.0*
CC(=O)Nc1ccc2c(c1)C(=O)N(C)C[C@H](C)[C@H](CN(C)C(=O)NC(C)C)O2 | 3.9
CCCN1[C@H](C(=O)N2CCOCC2)[C@@H](CO)[C@@H]2Cn3c(ccc(-c4ccccc4)c3=O)[C@@H]21 | 3.3[25 µM]
C[C@@H]1CN([C@@H](C)CO)C(=O)Cc2cc(NS(=O)(=O)c3ccc(F)cc3)ccc2O[C@@H]1CN(C)Cc1ccncc1 | 3.3[25 µM]
O=C(c1ccco1)N(CCC(c1ccccc1)c1ccco1)Cc1ccccc1 (stereo not given) | -1.4
COc1ccc(-n2c(C)c3c(C)nnc(C)c3c2C)cc1OC | -4.8
O=C(C1CCOCC1)N1CC(=O)N2[C@@H](CO)[C@H](c3ccc(C#CCc4ccccc4)cc3)[C@@H]2C1 | 4.0[25 µM]
CCCNC(=O)N1C[C@H]2[C@@H](c3ccccc31)[C@@H](CO)N2C(=O)Nc1ccc(F)cc1 | 1.8
CCC(=O)N1[C@H](CO)[C@H](c2ccc(-c3ccc(F)cc3)cc2)[C@@H]1CNC(C)=O | 3.7
CC(=O)N1C[C@@H]2C(c3ccccc3)[C@@H](C1)N2CC(F)(F)F (stereo not given in full) | 0.3
C[C@H](CO)N1C[C@H](C)[C@H](CN(C)C(=O)c2ccc(F)cc2)OCc2ccccc2-c2c(n(C)c3ccccc23)C1=O | 11.4
Cc1ccc(S(=O)(=O)N2CCCC2CNC(=O)c2ccc3c(c2)OCO3)cc1 (stereo not given) | 37.6*
